SKKanGAS inh = blocks kanamycin growth of S. pyogenes SKKanGAS strain. BacTiter-Glo, 6 h. inhibition, % at 7.5 µM. 300,000 tested, 1.3% active. AID 1662;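 active = mean replicate score, as percent of positive control median, at least 50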;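 note: strain carries kanamycin resistance gene driven by streptokinase promoter and grows in 40 µg/ml kanamycin; loss of luminescence reflects streptokinase promoter inhibition or plain growth inhibition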
PfHsp90 set2 = inhibits growth of yeast expressing Plasmodium falciparum Hsp90. inhibition, % at 9.4 µM. 310,000 tested, 0.32% active. S. cerevisiae expressing PfHsp90, BacTiter-Glo ATP, 48 h; yeast lacking PDR1 and PDR3 efflux regulators;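 active = every replicate shows inhibition above about 80%, whatever the replicate mean, limit read from the data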
TIM10 inh = TIM10 yeast growth inhibition. S. cerevisiae TIM10 strain growth, BacTiter-Glo luminescence, 24 h. inhibition, % at 10 µM. 330,000 tested, 1.4% active;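 active = inhibition of 40% or more at the single tested concentration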;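 note: wild-type TIM10 isogenic control strain grown at permissive 25 °C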
NALP1 inh = NALP1 inhibition. S. cerevisiae NALP1/ASC/caspase-1 growth, X-gal OD620, 72 h. inhibition, % at 10 µM. 280,000 tested, 0.61% active. AID 2071; in the data active = inhibition mostly above about 24%, no sharp cut-off; inactive = mostly below about 32%
tim23-1 inh = inhibits growth of tim23-1 mutant yeast. inhibition, % at 20 µM. S. cerevisiae tim23-1 growth, BacTiter-Glo luminescence, 24 h. 330,000 tested, 1.3% active;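 active = growth inhibition of the mutant yeast at or above 50%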;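 note: temperature-sensitive mutant grown at 25 °C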
tim10-1 inh = growth inhibitors of tim10-1 mutant yeast; S. cerevisiae tim10-1 ts strain growth, BacTiter-Glo, 24 h; inhibition, % at 20 µM; 330,000 tested, 2.2% active; AID 463190;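 active = inhibition of at least 40%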;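 note: mutant grown at 25 °C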
tim23-1 conf = confirmation of tim23-1 mutant yeast growth inhibitors; S. cerevisiae tim23-1 growth, BacTiter-Glo luminescence, 24 h; shares compounds with tim23-1 inh; 4,400 tested, 83% active; inhibition, % at 20 µM; AID 463218;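 active = inhibition above about 39% in either of two replicate wells at 20 µM, limit read from the data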;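 note: temperature-sensitive tim23-1 mutant grown at 25 °C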
A number is an active result; - = inactive; ? = inconclusive; . = not tested or not shown. Only some compounds are listed: those with a hit (about 4.8% of all), similar ones and a draw of the others.

SMILES	SKKanGAS inh	PfHsp90 set2	TIM10 inh	NALP1 inh	tim23-1 inh	tim10-1 inh	tim23-1 conf
O=C(c1cc(-c2ccc(O)cc2)on1)N1CCCC1	-	-	-	-	-	-	.
O=C(CCCN1C(=O)/C(=C/c2ccccc2)SC1=S)Nc1cccc(O)c1	-	-	-	-	50.2	-	50.0
O=C(CCn1cnc(-c2ccccc2)c1-c1ccccc1)N/N=C/c1ccc(O)cc1	-	-	-	-	-	-	.
Cc1ccc(OCC(=O)NNC(=O)c2ccc(NC(=O)C3CC3)cc2)c(C)c1	-	-	-	-	-	-	.
CC1CCN(c2ccc(-c3cccs3)nn2)CC1	-	-	-	-	68	-	72
O=C(O)c1cn(-c2ccc(N3CCCC3)c(F)c2)c2c(F)c(F)c(F)cc2c1=O	-	105.8	-	-	53.1	-	-
Cn1cccc1C(=O)N1CCN(S(=O)(=O)c2ccccc2)CC1	-	-	-	.	-	-	.
COc1ccc(C(=O)c2sc(Nc3ccccc3F)nc2N)cc1	-	-	-	-	50	-	54
O=C(OCCN=C1NS(=O)(=O)c2ccccc21)c1cccs1	-	-	-	-	-	-	.
C[C@@H]1C(c2ccccc2)=NN(c2ccccc2)[C@H]1C(=O)N1CCOC1=O	.	-	-	.	54	-	-
COc1ccc(C2C(C#N)=C(N)Oc3c2oc(CO)cc3=O)c(OC)c1OC (stereo unspecified)	-	-	-	-	-	-	.
O=C(N/N=C/c1cccc(Oc2ccccc2)c1)c1ccccc1F	-	.	-	-	50.3	-	46.1
COc1ccc(OC)c(C(=O)COC(=O)c2ccc([N+](=O)[O-])o2)c1	.	-	-	.	55.0	-	57.0
CC(C)CCC(O)(CCC(C)C)C(=O)NNc1ccccc1	-	-	-	-	-	-	.
CC(C)(C)C(=O)Nc1ccc(/C=C/C(=O)c2ccco2)cc1	-	-	-	-	51	-	45
COC(=O)c1ccccc1S(=O)(=O)Nc1ccc(OC)nc1	-	-	-	-	-	-	.
O=C(Nc1ccccn1)c1cc(-n2cnnc2)ccc1Cl	-	-	-	-	-	-	.
Cc1ccc(NC(=O)CSc2nnc(-c3cc(C)[nH]n3)n2N)c(C)c1	-	-	-	-	-	-	.
CCCCCCSC1=C(C#N)C(c2ccccc2)CC(=O)N1 (stereo unspecified)	-	-	-	-	51	-	46
O=C(Nc1ccc2c(c1)OCCO2)c1cccc(Cl)c1	-	-	-	-	51	-	57
Cc1cc(C)nc(OC(=O)c2ccc(Cl)cc2Cl)n1	-	.	-	-	74	-	67
COc1cc(C)c(CNc2ccc(OC)c(OC)c2)cc1C	-	.	.	-	.	.	.
CCc1ccc(-c2nc(CN3CCCC(C(=O)NCCc4ccc(OC)c(OC)c4)C3)c(C)o2)cc1 (stereo unspecified)	-	-	-	-	-	-	.
CC1CCN(S(=O)(=O)c2ccc(NC(=O)c3ccccc3F)cc2)CC1	-	-	-	-	52	-	45
COc1ccccc1Nc1nc(N)nc(CSC(=S)N2CCC(C)CC2)n1	-	-	-	-	50	-	-
SMILES	SKKanGAS inh	PfHsp90 set2	TIM10 inh	NALP1 inh	tim23-1 inh	tim10-1 inh	tim23-1 conf
COc1cccc(/C=C2/Sc3ccc(C(=O)NCCN4CCCC4)cc3NC2=O)c1	-	-	-	-	-	-	.
COCCN(C(=O)COC(=O)/C=C/c1ccccc1Cl)c1c(N)n(Cc2ccccc2)c(=O)[nH]c1=O	-	.	-	.	-	-	.
Cc1cc(=O)c2cc(Br)ccc2[nH]1	-	.	-	-	-	-	.
COc1ccc(-c2cn3c(C)c(C(=O)N4CCCc5ccccc54)sc3n2)cc1	-	-	-	.	53.2	-	58.8
O=Cc1cn(CCOc2ccccc2F)c2ccccc12	-	-	-	-	51	-	38
CSc1ccccc1NC(=O)CN1CCN(c2ccccn2)CC1	-	-	-	-	-	-	.
CCO[C@@H]1OC(C(=O)Nc2ccccc2)=C[C@H](c2ccc3c(c2)OCO3)[C@H]1CCCO	-	-	-	-	-	-	.
Cc1ccc(-c2cc(-c3cccs3)[nH]n2)c(O)c1	-	.	-	-	51	-	-
Oc1ccc2ccccc2c1C=Nc1ccccc1-c1nc2ccccc2[nH]1	-	-	-	-	52	-	47
Cc1nc2sc(C(c3ccc(Cl)cc3)N3CCOCC3)c(O)n2n1 (stereo unspecified)	-	-	-	-	53	-	-
CC(C)CN1C(=O)/C(=C/c2ccco2)NC1=S	-	-	-	-	-	-	.
CC(O)c1cccc(N=Cc2ccc3ccccc3c2O)c1 (stereo unspecified)	-	-	-	-	54	-	42
CCC(C)Sc1cc(C)c(C#N)c2nc3ccccc3n12 (stereo unspecified)	-	-	-	-	54	-	-
Nc1c(C(=O)Nc2ccc3c(c2)OCCO3)nnn1Cc1ccccc1Cl	-	83	-	.	66	-	42
O=C1NC(=O)C(=Cc2ccccc2[N+](=O)[O-])S1	.	-	.	.	.	.	.
Oc1ccc(N=Nc2ccccc2)cc1	-	-	-	-	55	-	47
CCCC(=O)NC(=S)NNC(=O)c1ccc([N+](=O)[O-])cc1	-	-	-	-	-	-	.
CN(Cc1ccccc1)S(=O)(=O)c1ccc2c(c1)n(C)c(=O)n2C	-	-	-	-	-	-	.
Fc1cccc(-c2n[nH]c(=S)n2-c2ccccc2)c1	-	-	-	-	-	-	.
COc1ccc(NC(=O)/C(=C/c2cccnc2)NC(=O)c2cccs2)cc1	-	-	.	-	.	.	.
COC(=O)CSc1nnc([C@H](Cc2ccccc2)NC(=O)OC(C)(C)C)o1	-	-	-	-	-	-	.
COc1ccc(CCNC(=S)Nc2ccc(C(C)C)cc2)cc1	-	-	-	.	51	-	-
CCc1ccc(/C(C)=N/Nc2cc(Cl)nc(C)n2)cc1	-	-	-	-	-	-	.
Cc1cccc(N2C(=O)/C(=C/c3cccnc3)SC2=S)c1	-	-	-	-	58.0	-	54.4
CC(=O)c1ccc(-c2c(C)cc3oc(=O)cc(-c4ccccc4)c3c2C)cc1	.	-	-	.	-	-	.
O=C(Nc1ncc([N+](=O)[O-])s1)c1ccc2c(c1)OCO2	-	-	-	-	57.0	-	58.8
CC(C)CC(=O)NC(c1cccs1)c1ccc2cccnc2c1O (stereo unspecified)	?	104	-	-	52	-	65
COc1cc(C(=O)N2CCN(C(=O)C(Cc3cc(C)ccc3C)NC(C)=O)CC2)cc(OC)c1OC (stereo unspecified)	-	-	-	-	-	-	.
O=C(OCn1nnc2ccccc2c1=O)c1ccc(O)cc1	-	-	-	-	-	-	.
